# In PubChem BioAssay (NCI):
# This is part of a sample that, as a whole, favours compounds with a hit. Of some 83,000 tested, about 20% had one in any assay.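 For each line, cells grew in 96-well plates with the test compound present at a single concentration for 48 hours.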 A number with no mark means an inactive call. Calls of active or inactive are those of the source. The calls were made as follows: active = growth percent below 10; inactive = the rest.
# How the values were obtained:
# Assay in all cases: NCI-60 one-dose screen, 48 h (100 = growth as untreated, 0 = no growth, -100 = all killed)
# Details in all cases: 10 µM
# HCT-15 colon = test system: HCT-15 colon
# HT29 colon = test system: HT29 colon
# SNB-75 CNS = test system: SNB-75 CNS
# SNB-19 CNS = test system: SNB-19 CNS
# U251 CNS = test system: U251 CNS
# PC-3 prostate = test system: PC-3 prostate
# SK-MEL-5 melanoma = test system: SK-MEL-5 melanoma
# UACC-62 melanoma = test system: UACC-62 melanoma
# LOX IMVI melanoma = test system: LOX IMVI melanoma
# SK-MEL-28 melanoma = test system: SK-MEL-28 melanoma
# SK-MEL-2 melanoma = test system: SK-MEL-2 melanoma
# EKVX NSCLC = test system: EKVX NSCLC
# SN12C renal = test system: SN12C renal
# UO-31 renal = test system: UO-31 renal
# ACHN renal = test system: ACHN renal
# CAKI-1 renal = test system: CAKI-1 renal
# A498 renal = test system: A498 renal
# CCRF-CEM leukemia = test system: CCRF-CEM leukemia
# MOLT-4 leukemia = test system: MOLT-4 leukemia
# TK-10 renal = test system: TK-10 renal
SMILES,growth (HCT-15 colon) [%],growth (HT29 colon),growth (SNB-75 CNS),growth (SNB-19 CNS),growth (U251 CNS),growth (PC-3 prostate),growth (SK-MEL-5 melanoma),growth (UACC-62 melanoma),growth (LOX IMVI melanoma),growth (SK-MEL-28 melanoma) [%],growth (SK-MEL-2 melanoma),growth (EKVX NSCLC) [%],growth (SN12C renal),growth (UO-31 renal),growth (ACHN renal) [%],growth (CAKI-1 renal) [%],growth (A498 renal),growth (CCRF-CEM leukemia),growth (MOLT-4 leukemia),growth (TK-10 renal)
COc1ccc(-c2n[nH]nc2-c2cc(OC)c(OC)c(OC)c2)cc1,25.8,4.38% (active),50.1%,58.3%,1.61% (active),23.4%,-53.9% (active),38.4%,9.46% (active),64.4,21.2%,54.4,25%,44.3%,41.2,27.6,-12.9% (active),9.31% (active),6.91% (active),
CCCCCCCCCCCC[n+]1c(C)cc(N)c2ccccc21,34.7,-8.54% (active),3.98% (active),9.29% (active),8.56% (active),-6.19% (active),-96.7% (active),-27.8% (active),-74.4% (active),29.5,-52.1% (active),14.5,7.94% (active),,12,25.7,,9.62% (active),-24.1% (active),7.85% (active)
COc1cc2cc(Oc3ccc(NC(=O)Nc4ccc(Cl)c(Cl)c4)cc3)c(C)nc2cc1OC,18.9,10.9%,22.4%,28.6%,-32.3% (active),4.12% (active),-35% (active),20.4%,23.1%,44.6,-7.82% (active),21,22.1%,3.69% (active),16.4,21.7,,13.3%,3.69% (active),
Cc1ccc(C)c(COc2cc(NC(=O)c3ccc4c(c3)OCO4)ccc2N(C)S(C)(=O)=O)c1,11.2,5.29% (active),4.74% (active),18.3%,12.9%,26.8%,-42.5% (active),15.8%,36%,64.6,37.6%,29.6,27.2%,,,,-11.3% (active),13.2%,7.75% (active),54.1%
CCCCN1C(=O)CC(SC2CC(=O)N(CCCC)C2=O)C1=O (stereo not given),120,76.1%,87.4%,99.5%,107%,99.4%,104%,96.6%,95%,121,99.7%,98.5,102%,,99,88.6,99.6%,97.1%,103%,103%
Nc1cc(Br)c(-c2nn3c(CCC(=O)c4nc5ccccc5[nH]4)nnc3s2)c(Br)c1,124,78.7%,92.6%,104%,97.5%,87.1%,91.6%,101%,93.4%,111,100%,95.5,97.7%,71.1%,99.8,95.4,65.6%,,84.9%,
O=C(CN1CCN(C(=O)c2ccccc2)CC1)Nc1ccccc1SCc1ccccc1,87.3,81%,75.6%,90.7%,90.8%,57.9%,56.9%,52%,73.9%,98.2,66.8%,,77.9%,52.2%,80.8,71.8,86.6%,,74.1%,82.2%
CC(=O)OC/C=C(/C)C[P+](c1ccccc1)(c1ccccc1)c1ccccc1,73.3,59.8%,76.8%,47%,35.8%,41.3%,43.1%,47.6%,55.2%,69,83.8%,,51.5%,61.1%,70,,81.9%,52.7%,,70.6%
O=C1CC(SC(=S)C2CCCC2=O)C(=O)N1 (stereo not given),98.1,103%,105%,94.7%,97.1%,97.1%,103%,102%,97.5%,113,96.9%,,99.3%,92.3%,103,102,100%,101%,96.5%,108%
O=[N+]([O-])c1ccc(NCSc2ccc(Cl)cc2)cc1,96.9,107%,98.6%,103%,82%,80.9%,100%,77.8%,81.9%,104,98.5%,97.3,,,92.8,96.2,,50.4%,61.7%,105%
COc1cc(-c2nn(-c3ccc(NC(=O)NCCCNC(=O)c4ccccc4)cc3)cc2-c2ccncc2)ccc1Cl,20.3,3.51% (active),25%,55.8%,14.9%,19.4%,-43.5% (active),51.7%,15.1%,52.1,18%,,54.5%,29.6%,23.7,,12.7%,14.5%,23.5%,59.3%
O=C(N/N=C/c1ccc(Cl)cc1)c1ccc(Cc2n[nH]c(=O)c3cccnc23)cc1,97.1,99.3%,84.5%,89%,103%,95.4%,100%,94.2%,100%,104,108%,,100%,74.3%,102,94.8,131%,107%,98.6%,107%
CC(C)(C)c1nn(-c2ccccc2)c2c1CC1(CN2Cc2ccc(Cl)cc2)C(=O)c2ccccc2C1=O,88.2,65.1%,120%,84.5%,85.7%,44.2%,78.5%,73.6%,81.8%,102,92.4%,,86.1%,99.6%,98.9,,76.5%,66.2%,,99.3%
Cc1nn(-c2ccccc2)c2nc(Cl)c(C=O)c(-c3ccccc3)c12,94.8,56.7%,106%,95.6%,92.8%,77.4%,87.1%,79.4%,86.9%,107,114%,,98.2%,48.1%,114,,78.6%,36.3%,,113%
COc1cc(/C=C/c2cc(/C=C/c3ccc(O)c(OC)c3)[nH]c(=O)n2)ccc1O,81.8,-6.41% (active),44.3%,82.6%,55.6%,61%,70.7%,63.3%,49%,50.9,81.1%,,62.3%,54.2%,89.4,88.6,62.8%,16.7%,,103%
Cc1cc(CSc2ccccc2C(=O)N2CC=C(c3ccccc3)CC2)on1,95.2,84.2%,90.3%,104%,98.7%,82.9%,97.5%,90.4%,92.1%,98.1,94.1%,,105%,88.1%,91.6,86.3,98.4%,,91.6%,96.9%
CNC(=O)c1cn2c3c(c(N4CCN(C)CC4)c(F)cc3c1=O)OC[C@@H]2C,102,96.2%,84.1%,106%,99.5%,96.2%,101%,103%,94.8%,108,95.4%,93.5,,92.3%,111,94.7,92.8%,,101%,90.6%
